FPR binder – ligands of human FPR, also counter-screen for FPRL1 ligands; FPR-expressing cells, fluorescent ligand binding, flow cytometry; actives 0.74% (n = 24,000); inhibition, % (test concentration not listed); P21462;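 also: 0% = buffer wells and 100% = receptor blocker peptide wells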
FPRL1 ligand – binds the human formylpeptide receptor-like-1 FPRL1 | P25090 | inhibition, % (no concentration beside the values) | FPRL1-expressing cells, fluorescent ligand binding inhibition, flow cytometry | actives 0.3% (n = 24,000);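 also: 0% = buffer alone and 100% = receptor blocker peptide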
LNCaP diff act – promotes differentiation of LNCaP prostate cells. actives 0.56% (n = 24,000). side scatter shift, % at 10 µM. flow cytometry side scatter, 4 d;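 active = side scatter shift above 30%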;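 also: androgen-responsive LNCaP prostate cancer cells in charcoal-stripped serum medium; percent of cells past a gate set so DMSO wells show 10% shift; higher shift means more granular cells and more differentiation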
S aureus QS inh – S. aureus quorum sensing inhibition; S. aureus RN6390 RNAIII-GFP reporter, AIP-induced, flow cytometry 3 h; inhibition, % at 2 µM; actives 0.3% (n = 24,000); AID 527;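 active = share of bacteria positive for the green fluorescent reporter and its mean brightness both inhibited by 50% or more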;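 also: 0% = AIP-stimulated control and 100% = unstimulated bacteria without AIP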
Active calls of the source: *. A selection: hits, their analogues and other compounds. The true share with any hit is near 1.9%. Rule as the data show it, unless noted: active = inhibition above about 30%; inconclusive = no clear call, values can overlap the other calls; inactive = below that.

SMILES	FPR binder	FPRL1 ligand	LNCaP diff act	S aureus QS inh
Cn1c[n+](C)cc1C(O)c1ccccc1 (stereo unspecified)	0.3	9.1	14.0	-3.6
O=C(COc1ccc2ccccc2c1)N1CCN(C2CCN(Cc3ccccc3)CC2)CC1	-6.0	-8.0	46.0*	0.4
CCCNS(=O)(=O)c1ccc(OCC(=O)N2CCN(Cc3ccccc3)CC2)cc1	-5.3	1.8	13.0	-0.2
CC1=C(C(=O)OC(C)C)[C@]2(C(=O)N(CC(N)=O)c3ccccc32)C(C#N)=C(N)O1	24.5	50.3*	2.0	-0.4

Assay outcomes: PubChem, NMMLSC
